Assay results: ChEMBL document CHEMBL1961873, “Compounds: GSK PKIS; Assays: Nanosyn kinase panel” (2012)

Legend:
[1] = target: Protein kinase C gamma type (Homo sapiens) (UniProt P05129); details: at 1 µM;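 also: each value is an averaged percent inhibition of the enzyme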
[2] = target: T1, Protein kinase C iota type (Homo sapiens) (UniProt P41743); details: at 0.1 µM
T1 sequence (whole entry): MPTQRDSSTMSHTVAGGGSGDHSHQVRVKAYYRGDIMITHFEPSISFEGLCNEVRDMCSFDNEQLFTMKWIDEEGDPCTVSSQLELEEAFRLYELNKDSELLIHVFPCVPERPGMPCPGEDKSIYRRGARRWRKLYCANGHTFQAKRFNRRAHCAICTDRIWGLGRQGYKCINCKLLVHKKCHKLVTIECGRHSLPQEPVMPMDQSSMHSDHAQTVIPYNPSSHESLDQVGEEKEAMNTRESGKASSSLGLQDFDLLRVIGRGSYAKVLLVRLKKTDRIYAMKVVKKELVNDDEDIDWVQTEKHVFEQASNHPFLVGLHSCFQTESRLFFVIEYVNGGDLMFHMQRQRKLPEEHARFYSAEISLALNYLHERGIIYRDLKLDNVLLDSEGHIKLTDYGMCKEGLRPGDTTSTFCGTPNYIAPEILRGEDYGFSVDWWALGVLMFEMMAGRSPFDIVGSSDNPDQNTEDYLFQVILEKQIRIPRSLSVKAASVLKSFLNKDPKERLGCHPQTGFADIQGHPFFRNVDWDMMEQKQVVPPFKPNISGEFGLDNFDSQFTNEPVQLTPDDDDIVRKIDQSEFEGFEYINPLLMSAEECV

[3] = target: T1, Protein kinase C iota type (Homo sapiens); details: at 1 µM
[4] = target: Protein kinase C theta type (Homo sapiens) (UniProt Q04759); details: at 0.1 µM
[5] = target: Protein kinase C theta type (Homo sapiens) (UniProt Q04759); details: at 1 µM
[6] = target: Protein kinase C beta type (Homo sapiens) (UniProt P05771); details: at 0.1 µM
[7] = target: Protein kinase C beta type (Homo sapiens) (UniProt P05771); details: at 1 µM
[8] = target: T2, Serine/threonine-protein kinase D1 (Homo sapiens) (UniProt Q15139); details: at 0.1 µM
T2 sequence (whole entry): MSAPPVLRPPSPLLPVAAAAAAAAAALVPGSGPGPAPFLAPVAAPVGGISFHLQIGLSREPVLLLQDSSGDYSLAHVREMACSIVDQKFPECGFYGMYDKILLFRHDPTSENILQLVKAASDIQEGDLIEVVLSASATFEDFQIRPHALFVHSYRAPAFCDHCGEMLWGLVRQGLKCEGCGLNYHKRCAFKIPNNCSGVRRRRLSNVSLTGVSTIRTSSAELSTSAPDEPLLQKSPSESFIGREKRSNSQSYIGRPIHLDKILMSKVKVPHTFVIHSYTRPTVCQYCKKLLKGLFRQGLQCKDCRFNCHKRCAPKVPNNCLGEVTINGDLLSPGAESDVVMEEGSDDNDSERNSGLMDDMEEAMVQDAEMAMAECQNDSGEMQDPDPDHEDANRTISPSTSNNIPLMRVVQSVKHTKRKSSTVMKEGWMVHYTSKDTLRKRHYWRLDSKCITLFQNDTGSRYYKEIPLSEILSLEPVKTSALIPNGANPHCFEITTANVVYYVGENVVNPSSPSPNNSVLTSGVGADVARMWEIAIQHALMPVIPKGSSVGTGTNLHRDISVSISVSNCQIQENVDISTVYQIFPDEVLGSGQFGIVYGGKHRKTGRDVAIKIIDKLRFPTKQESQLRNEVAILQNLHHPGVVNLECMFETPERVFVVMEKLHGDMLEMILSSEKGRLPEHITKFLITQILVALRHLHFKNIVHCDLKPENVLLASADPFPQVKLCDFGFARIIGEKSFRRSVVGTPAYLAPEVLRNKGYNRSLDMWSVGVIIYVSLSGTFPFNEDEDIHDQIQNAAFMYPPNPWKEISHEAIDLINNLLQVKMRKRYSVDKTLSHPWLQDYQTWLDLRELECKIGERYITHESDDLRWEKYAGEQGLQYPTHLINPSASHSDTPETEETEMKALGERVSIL

[9] = target: T2, Serine/threonine-protein kinase D1 (Homo sapiens); details: at 1 µM
[10] = target: T3, Serine/threonine-protein kinase D2 (Homo sapiens) (UniProt Q9BZL6); details: at 0.1 µM;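 also: reported percent inhibition values are means, part of the GSK PKIS kinase panel screen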
T3 sequence (whole entry): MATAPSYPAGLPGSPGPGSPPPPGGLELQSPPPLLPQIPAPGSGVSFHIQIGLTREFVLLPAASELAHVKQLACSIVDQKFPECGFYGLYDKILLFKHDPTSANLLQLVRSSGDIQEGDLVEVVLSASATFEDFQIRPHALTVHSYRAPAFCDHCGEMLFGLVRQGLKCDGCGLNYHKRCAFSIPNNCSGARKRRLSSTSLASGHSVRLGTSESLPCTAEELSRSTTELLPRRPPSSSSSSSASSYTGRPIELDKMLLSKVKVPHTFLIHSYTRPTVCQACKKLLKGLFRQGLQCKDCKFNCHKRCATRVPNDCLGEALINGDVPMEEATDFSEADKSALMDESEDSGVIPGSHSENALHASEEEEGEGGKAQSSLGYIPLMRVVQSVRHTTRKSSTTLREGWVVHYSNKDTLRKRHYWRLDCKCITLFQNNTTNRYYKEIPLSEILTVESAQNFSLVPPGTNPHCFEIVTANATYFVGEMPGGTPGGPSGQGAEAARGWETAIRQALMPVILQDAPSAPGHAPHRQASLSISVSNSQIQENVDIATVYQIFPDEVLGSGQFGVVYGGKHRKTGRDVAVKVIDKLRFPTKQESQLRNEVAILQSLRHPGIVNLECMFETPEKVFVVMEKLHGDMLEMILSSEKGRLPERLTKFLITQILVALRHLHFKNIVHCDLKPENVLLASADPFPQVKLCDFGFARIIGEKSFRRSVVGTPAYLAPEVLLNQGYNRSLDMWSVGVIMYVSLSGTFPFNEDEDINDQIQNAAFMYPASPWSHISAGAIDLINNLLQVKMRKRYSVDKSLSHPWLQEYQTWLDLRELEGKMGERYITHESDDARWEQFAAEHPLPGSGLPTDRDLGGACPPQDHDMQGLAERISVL

Sequence of Protein kinase C theta type (Homo sapiens) (Q04759 whole entry, looked up): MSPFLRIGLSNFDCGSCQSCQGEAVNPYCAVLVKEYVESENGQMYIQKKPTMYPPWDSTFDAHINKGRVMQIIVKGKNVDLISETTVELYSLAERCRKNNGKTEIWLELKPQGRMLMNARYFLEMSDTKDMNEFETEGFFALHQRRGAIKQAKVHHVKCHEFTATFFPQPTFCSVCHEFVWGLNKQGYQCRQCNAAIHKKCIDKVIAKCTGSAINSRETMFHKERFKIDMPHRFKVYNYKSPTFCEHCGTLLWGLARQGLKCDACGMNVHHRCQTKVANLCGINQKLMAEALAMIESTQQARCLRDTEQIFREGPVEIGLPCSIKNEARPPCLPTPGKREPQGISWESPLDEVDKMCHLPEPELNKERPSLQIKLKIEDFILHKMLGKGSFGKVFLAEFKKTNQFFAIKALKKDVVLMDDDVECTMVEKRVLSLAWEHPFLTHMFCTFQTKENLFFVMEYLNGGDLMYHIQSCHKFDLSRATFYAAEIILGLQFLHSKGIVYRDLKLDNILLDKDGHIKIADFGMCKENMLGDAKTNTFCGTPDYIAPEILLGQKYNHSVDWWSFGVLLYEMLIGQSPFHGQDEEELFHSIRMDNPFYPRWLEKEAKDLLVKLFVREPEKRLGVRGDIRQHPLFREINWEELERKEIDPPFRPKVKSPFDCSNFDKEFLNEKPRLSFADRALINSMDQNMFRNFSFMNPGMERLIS
Sequence of Protein kinase C beta type (Homo sapiens) (P05771 2-671 limits assumed): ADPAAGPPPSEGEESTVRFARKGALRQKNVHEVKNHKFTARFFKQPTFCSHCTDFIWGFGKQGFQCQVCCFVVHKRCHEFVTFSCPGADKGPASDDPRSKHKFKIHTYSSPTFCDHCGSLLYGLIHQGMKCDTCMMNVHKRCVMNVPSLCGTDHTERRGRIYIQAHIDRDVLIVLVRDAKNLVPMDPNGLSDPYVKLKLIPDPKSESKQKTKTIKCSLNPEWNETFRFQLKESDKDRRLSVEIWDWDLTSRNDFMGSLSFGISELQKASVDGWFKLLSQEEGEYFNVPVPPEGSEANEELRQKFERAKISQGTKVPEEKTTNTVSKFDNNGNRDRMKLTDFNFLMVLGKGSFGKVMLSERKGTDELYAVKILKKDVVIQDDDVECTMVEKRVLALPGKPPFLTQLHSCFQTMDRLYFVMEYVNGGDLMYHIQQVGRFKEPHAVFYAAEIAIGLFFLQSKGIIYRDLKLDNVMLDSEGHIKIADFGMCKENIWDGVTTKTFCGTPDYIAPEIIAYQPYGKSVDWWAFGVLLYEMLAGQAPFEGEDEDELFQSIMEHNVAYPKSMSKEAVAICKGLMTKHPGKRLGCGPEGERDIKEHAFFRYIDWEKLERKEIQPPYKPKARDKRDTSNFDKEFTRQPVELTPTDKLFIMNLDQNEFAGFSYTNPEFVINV

## CCN(CC)S(=O)(=O)c1ccc(OC)c(Nc2ncc(-c3ccccc3)o2)c1
[1]
  inhibition: 3.98%
[2]
  inhibition: 0.63%
[3]
  inhibition: -0.91%
[4]
  inhibition: 1.36%
[5]
  inhibition: 1.38%
[6]
  inhibition: 0.23%
[7]
  inhibition: 1.41%
[8]
  inhibition: 1.66%
[9]
  inhibition: 0.39%
[10]
  inhibition: 0.75%

## c1cc(-c2cnn3nc(N4CCOCC4)ccc23)nc(NC2CC2)n1
[1]
  inhibition: 1.85%
[2]
  inhibition: 1.79%
[3]
  inhibition: 3.89%
[4]
  inhibition: 1.39%
[5]
  inhibition: 1.61%
[6]
  inhibition: 0.87%
[7]
  inhibition: 1.89%
[8]
  inhibition: 3.97%
[9]
  inhibition: 39.6%
[10]
  inhibition: 6.38%

## CCN1CCC(CC(=O)Nc2n[nH]c3nnc(-c4cccc(F)c4F)cc23)CC1
[1]
  inhibition: 1.09%
[2]
  inhibition: 0.63%
[3]
  inhibition: 1.36%
[4]
  inhibition: 0.68%
[5]
  inhibition: 1.31%
[6]
  inhibition: 0.16%
[7]
  inhibition: 0.85%
[8]
  inhibition: 0.72%
[9]
  inhibition: 1.85%
[10]
  inhibition: 2.45%

## CC(C)COC(=O)c1ccc2c(c1)/C(=C/Nc1ccc(S(N)(=O)=O)cc1)C(=O)N2
[1]
  inhibition: 9.06%
[2]
  inhibition: -0.44%
[3]
  inhibition: 1.73%
[4]
  inhibition: 2.36%
[5]
  inhibition: 7.78%
[6]
  inhibition: 3.37%
[7]
  inhibition: 6.47%
[8]
  inhibition: 4.18%
[9]
  inhibition: 56%
[10]
  inhibition: 4.41%

## COc1ccc2[nH]c3c4[nH]c5ccc(OC)cc5c4c4c(c3c2c1)C(=O)NC4=O
[1]
  inhibition: 11.7%
[2]
  inhibition: 0.72%
[3]
  inhibition: 0.15%
[4]
  inhibition: 4.69%
[5]
  inhibition: 20.9%
[6]
  inhibition: 3.68%
[7]
  inhibition: 12.9%
[8]
  inhibition: 5.02%
[9]
  inhibition: 27%
[10]
  inhibition: 8.15%

## CNC(=O)c1cncc(/C=C/c2ccccc2Cl)c1
[1]
  inhibition: 3.18%
[2]
  inhibition: 1.77%
[3]
  inhibition: 0.56%
[4]
  inhibition: 1.22%
[5]
  inhibition: 3.14%
[6]
  inhibition: 2.46%
[7]
  inhibition: 1.4%
[8]
  inhibition: 1.19%
[9]
  inhibition: -1.46%
[10]
  inhibition: -1%

## CCn1c(-c2nonc2N)nc2c(C#CC(C)(C)O)ncc(OC3CCNCC3)c21
[1]
  inhibition: 89.5%
[2]
  inhibition: -0.03%
[3]
  inhibition: 6.53%
[4]
  inhibition: 38%
[5]
  inhibition: 81.5%
[6]
  inhibition: 19.7%
[7]
  inhibition: 61.7%
[8]
  inhibition: 4.17%
[9]
  inhibition: 13.4%
[10]
  inhibition: 3.98%

## CCCN(CCS(C)(=O)=O)Cc1ccc(-c2ccc3ncnc(Nc4ccc(OCc5cccc(F)c5)c(Cl)c4)c3c2)o1
[1]
  inhibition: 2.5%
[2]
  inhibition: 1.67%
[3]
  inhibition: -0.59%
[4]
  inhibition: 0.4%
[5]
  inhibition: 0.62%
[6]
  inhibition: 1.13%
[7]
  inhibition: 2.02%
[8]
  inhibition: 1.1%
[9]
  inhibition: 2.52%
[10]
  inhibition: 0.95%

## COC(=O)Nc1nc2ccc(S(=O)(=O)c3ccc(NC(=O)Nc4cc(C(F)(F)F)ccc4F)cc3)cc2[nH]1
[1]
  inhibition: 1.8%
[2]
  inhibition: 0.65%
[3]
  inhibition: 1.49%
[4]
  inhibition: 0.7%
[5]
  inhibition: -0.17%
[6]
  inhibition: 0.33%
[7]
  inhibition: 0.07%
[8]
  inhibition: 2.33%
[9]
  inhibition: 5.18%
[10]
  inhibition: 2.66%

## CS(=O)(=O)CCNCc1coc(-c2ccc3ncnc(Nc4ccc(OCc5ccccc5)cc4)c3c2)c1
[1]
  inhibition: 4.91%
[2]
  inhibition: 1.33%
[3]
  inhibition: 0.97%
[4]
  inhibition: 1.31%
[5]
  inhibition: 1.25%
[6]
  inhibition: -0.17%
[7]
  inhibition: 1.35%
[8]
  inhibition: 1.97%
[9]
  inhibition: 2.95%
[10]
  inhibition: 2.53%

## COc1ccc(-c2nn3ncccc3c2-c2ccnc(Nc3ccc4c(c3)OCCO4)n2)cc1
[1]
  inhibition: 3.96%
[2]
  inhibition: -0.29%
[3]
  inhibition: 0.67%
[4]
  inhibition: 0.69%
[5]
  inhibition: 2.58%
[6]
  inhibition: 1.22%
[7]
  inhibition: 7.32%
[8]
  inhibition: 3.21%
[9]
  inhibition: 6.6%
[10]
  inhibition: 2.69%

## COc1ccc(CNC(=O)c2ccc(-c3cc(-c4nnc(C)o4)ccc3C)cc2)cc1
[1]
  inhibition: 2.05%
[2]
  inhibition: 2.77%
[3]
  inhibition: 0.76%
[4]
  inhibition: 2.86%
[5]
  inhibition: 5.52%
[6]
  inhibition: 2.73%
[7]
  inhibition: 3.61%
[8]
  inhibition: 2.89%
[9]
  inhibition: -0.42%
[10]
  inhibition: 0.8%

## N#Cc1c(NC(=O)CN2CCOCC2)sc2c1CCCC2
[1]
  inhibition: 4.29%
[2]
  inhibition: 1.29%
[3]
  inhibition: 0.6%
[4]
  inhibition: 3.07%
[5]
  inhibition: 3.7%
[6]
  inhibition: 1.49%
[7]
  inhibition: 2.84%
[8]
  inhibition: 3.69%
[9]
  inhibition: 6.16%
[10]
  inhibition: 3.86%

## COc1ccc2c(-c3ccnc(Nc4cccc(OC(F)(F)F)c4)n3)cnn2n1
[1]
  inhibition: 1.65%
[2]
  inhibition: 2.36%
[3]
  inhibition: 1.45%
[4]
  inhibition: 2.59%
[5]
  inhibition: 4.8%
[6]
  inhibition: 1.08%
[7]
  inhibition: 5.19%
[8]
  inhibition: 3.42%
[9]
  inhibition: 6.19%
[10]
  inhibition: 3.92%

## N#Cc1c(NC(=O)c2ccc(F)cc2)sc2c1CCCC2
[1]
  inhibition: 0.62%
[2]
  inhibition: -0.52%
[3]
  inhibition: -1.26%
[4]
  inhibition: 0.53%
[5]
  inhibition: -0.01%
[6]
  inhibition: 1.04%
[7]
  inhibition: 0.69%
[8]
  inhibition: 1.57%
[9]
  inhibition: 2.87%
[10]
  inhibition: 3.3%

## COc1ccc(-c2oc3ncnc(N)c3c2-c2ccc(NC(=O)Nc3cc(C(F)(F)F)ccc3F)cc2)cc1
[1]
  inhibition: 6.08%
[2]
  inhibition: 3.51%
[3]
  inhibition: 0.63%
[4]
  inhibition: 3.51%
[5]
  inhibition: 5.06%
[6]
  inhibition: 1.71%
[7]
  inhibition: 4.49%
[8]
  inhibition: 2.73%
[9]
  inhibition: 3.09%
[10]
  inhibition: 3.37%

## O=C(Nc1n[nH]c2cc(-c3ccc(F)cc3)ccc12)C1CC1
[1]
  inhibition: 5.71%
[2]
  inhibition: 2.42%
[3]
  inhibition: 3.67%
[4]
  inhibition: 3%
[5]
  inhibition: 5.04%
[6]
  inhibition: 2.1%
[7]
  inhibition: 4.04%
[8]
  inhibition: 3.02%
[9]
  inhibition: 5.62%
[10]
  inhibition: 2.7%
